# Laboratory results from PubChem BioAssay AID651820 (National Center for Advancing Translational Sciences (NCATS), 2012).
# The campaign covered roughly 340,000 compounds. About 12,000 (3.5%) were called active. Entries that show only a call come without a potency. About 18% were inconclusive and are not listed. Calls follow the shape of the dose curve; as a rule, active = well fitted inhibition curve with a large enough effect; inconclusive = small, poorly fitted or top-dose-only effect, or another doubt; inactive = no such curve, though single readings can be large or run the other way. The sample as a whole holds a higher share of actives than the screen did.
# Experiment: qHTS Assay for Inhibitors of Hepatitis C Virus (HCV)
# Settings: Huh7.5.1 HCVcc-Cre infection, luciferase reporter, 44 h; series mostly up to 41.8 µM
# How it was run: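 After 44 h co-culture of compound, cells and HCVcc-Cre (~0.5 moi), substrate is added for 15 min at room temperature and luciferase measured over 15 sec. Cells were seeded at 1,000/well and pre-cultured 4 h.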
# Potency is read from the fitted curve at half-maximal effect.
row,SMILES,Potency
1,COc1ccccc1NC(=O)CSc1nc2sc3c(c2c(=O)n1-c1ccccc1)CCN(C)C3,inactive
2,Cc1c(Cl)cnc(NC(=O)COC(=O)C2CCCC2)c1Cl,inactive
3,COC(=O)c1sc2ncccc2c1OCc1ccc(Cl)cc1Cl,inactive
4,CSCCC(NS(=O)(=O)c1ccc(C)cc1)C(=O)N(C)CC(=O)Nc1ccccc1Br (centres undefined),inactive
5,c1ccc(Cc2cc[n+](Cc3ccccc3)cc2)cc1,inactive
6,C/C=C/c1ccc(OCCCCN2CCC(C)CC2)c(OC)c1,14.1 µM (active)
7,O=C(CCC(=O)c1cccs1)Nc1nc2ccccc2s1,inactive
8,COc1cc2[nH]c(O)c(C=O)c2cc1OC,inactive
9,CCCCNC(=O)N(O)C1N(/N=C/c2ccc(N(C)C)cc2)C(=S)SC1(C)C (centres undefined),inactive
10,O=C(COC(=O)c1ccc2c(c1)OCCO2)NCc1ccccc1Cl,inactive
11,OC(c1ccc(Cl)cc1)C(CN1CCOCC1)c1ccccc1 (centres undefined),inactive
12,Cn1c2ccccc2c(=O)c2c(=O)n(Cc3ccco3)c(COc3ccccc3)nc21,inactive
13,COc1ccc(CCNC(=O)COC(=O)c2cc(=O)c3ccccc3o2)cc1,inactive
14,CSc1ccccc1NC(=O)c1cnc2sc(C)cn2c1=O,inactive
15,C[C@@H]1CN([C@H](C)CO)C(=O)c2cc(NC(=O)NC3CCCCC3)ccc2O[C@H]1CN(C)S(C)(=O)=O,inactive
16,COc1ccc(Sc2nc(-c3ccccc3)ncc2OC)cc1,inactive
17,CCOc1cc(C(=S)N2CCOCC2)ccc1O,inactive
18,C=CCC1(CC=C)CCCN1C(=O)c1cc(COc2ccc(-n3cncn3)cc2)on1,5.01 µM (active)
19,C/C(=N\Nc1ccc(Cl)nn1)c1ccccc1O,0.501 µM (active)
20,CSCc1cc(N(C)C)nc(SCc2ccc(Cl)cc2Cl)n1,8.91 µM (active)
21,COc1cccc(-c2cc3nc4c(c(N5CCC6(CC5)OCCO6)n3n2)CCCC4)c1,12.6 µM (active)
22,CCN1C[C@@H]2[C@@H]3C(=O)N(C)C(=O)[C@@H]3[C@](C)(C1=O)N2C(=O)c1ccccc1,inactive
23,COc1cccc(C(O)c2nc3ccccc3n2C)c1 (centres undefined),inactive
24,CCC(C)N1C(=S)SC(C)(C)C1N(O)C(=O)NC1CCCCC1 (centres undefined),inactive
25,CC(C)=C(NC(=O)c1ccccc1)C(=O)N/N=C(\C)c1ccccc1O,inactive

row,SMILES,Potency
1,COc1ccc(Nc2ccc3ccccc3c2)cc1,inactive
2,CCN1C[C@@H]2[C@@H]3C(=O)N(Cc4ccccc4)C(=O)[C@@H]3[C@](C)(C1=O)N2C(=O)c1ccc(C(C)(C)C)cc1,inactive
3,O=C(Cc1ccc(Cl)cc1)c1ccccc1,inactive
4,COc1ccc(Cl)cc1NC(=O)CN(C)C(=O)c1ccc2n[nH]nc2c1,inactive
5,COc1ccc(C(=O)C[n+]2ccc(C)cc2)cc1,inactive
6,Cc1ccc(-c2csc(NC(=O)Cc3cccs3)n2)cc1C,inactive
7,Cc1ccc(C)c(NC(=O)CN(C)C(=O)c2ccc3ncsc3c2)c1,inactive
8,Cc1ccc(C(=O)NCCN2CCOCC2)cc1C,inactive
9,O=C(OCc1nnc(-c2ccccc2)o1)c1cc(=O)[nH]c2ccccc12,inactive
10,COc1cccc(NC(=O)C2C(c3ccccc3)C2(Cl)Cl)c1 (centres undefined),12.6 µM (active)
11,CC(C)OCCCNc1ncnc2c1[nH]c1ccc(F)cc12,12.6 µM (active)
12,CC(CN1CCOCC1)c1ccccc1 (centres undefined),inactive
13,Cc1ccc(C(c2nnnn2C(C)(C)C)N2CCc3ccccc3C2)cc1 (centres undefined),inactive
14,CCCCn1c(SCC(=O)NCC2CCCO2)nc2ccc(N3CCOCC3)cc2c1=O (centres undefined),inactive
15,O=C(COc1ccc(Br)cc1F)NCC1(N2CCCCC2)CCCCC1,inactive
16,COc1cc(OC)c(OC)cc1/C=N/Nc1ncnc2c1[nH]c1ccc(C)cc12,inactive
17,CCCn1c(C)cc(/C=C(\C#N)C(=O)OCC(=O)N(C)c2c(N)n(Cc3ccccc3)c(=O)[nH]c2=O)c1C,inactive
18,Cn1c(/C(C#N)=C2/CCCCCN2)nc2ccccc21,inactive
19,C=CCn1c(=N)n(CC(O)COc2ccc(OC)cc2)c2ccccc21 (centres undefined),5.62 µM (active)
20,Cc1cnc(NC(=O)c2ccc(Cl)nc2)s1,inactive
21,O=C(O[C@@H]1[C@H](Cc2ccccc2)NS(=O)(=O)[C@H]2C[C@@H]3C=C[C@]12O3)c1ccccc1Br,inactive
22,CCc1nc(NCCO)c(C#N)c2c1CCCC2,inactive
23,Cc1sc(NC(=O)C2=COCCO2)c(C#N)c1C,inactive
24,CC1CCc2c(sc3nc4n(c(=O)c23)CCS4)C1 (centres undefined),inactive
25,Cc1nc(Nc2ccc3c(c2)OCCO3)c2nnn(Cc3ccccc3Cl)c2n1,10 µM (active)

row,SMILES,Potency
1,COc1ccccc1CCNC(=O)C(=O)NCCC1CCCCN1S(=O)(=O)c1cccs1 (centres undefined),35.5 µM (active)
2,COc1ccc(CCNC(=O)C2CCCN(Cc3nc(-c4cccc(Cl)c4)oc3C)C2)cc1OC (centres undefined),10 µM (active)
3,O=S1(=O)CSCS(=O)(=O)C1,inactive
4,CCN(CC(=O)Nc1ccccc1C(F)(F)F)C(=O)C1CCN(C(=O)Nc2ccccc2)CC1,inactive
5,CN(c1ccccc1)S(=O)(=O)c1ccc(C(=O)NCCc2ccccc2)cc1,inactive
6,O=C(Nc1cccc(Cl)c1)C1CCCN(c2cnccn2)C1 (centres undefined),inactive
7,COc1ccccc1OCC(O)CN1CCOCC1 (centres undefined),inactive
8,Cc1cc(Br)ccc1NC(=O)c1cnc(N2CCN(c3ccccn3)CC2)c2ccccc12,2.51 µM (active)
9,O=C1COc2ccc(C(=O)COC(=O)c3ccccc3Cl)cc2N1,inactive
10,CCOc1ccc(NC(=O)NNC(=O)c2ccc(Cl)cc2Cl)cc1,inactive
11,O=C(/C=C/c1ccc(F)cc1)Nc1cccc(S(=O)(=O)Nc2cccc(C(F)(F)F)c2)c1,inactive
12,COc1ccc2nc(N3C(=O)C(O)=C(C(=O)c4ccco4)C3c3ccco3)sc2c1 (centres undefined),inactive
13,CCOc1cc(C(=S)N2CCOCC2)ccc1OS(=O)(=O)c1ccc(Br)cc1,10 µM (active)
14,CSc1ccccc1NC(=O)COC(=O)CCCOc1ccc(C)cc1,inactive
15,CCOc1ccc(-n2c(O)c(/C=N/Nc3nnc(C)c(=O)[nH]3)c3ccccc3c2=O)cc1,inactive
16,COc1ccc(-c2cc(C(=O)N/N=C/c3cccnc3)c3ccccc3n2)c(OC)c1,inactive
17,COc1cccc(/C=N/Nc2ccc(Cl)nn2)c1,inactive
18,Cc1cc(C)cc(NC(=O)CN2C(=O)c3ccccc3C2=O)c1,inactive
19,CCOc1ccc(-n2c(O)c(/C=N/Nc3nc(C)cc(C)n3)c3ccccc3c2=O)cc1,2.24 µM (active)
20,COc1ccccc1-n1cnc2cc(C(=O)NCC3CCCO3)ccc21 (centres undefined),inactive
21,CC(C)c1ccc(/C=C/C(=O)NCCCN2CCOCC2)cc1,inactive
22,COc1ccc(-c2cc(C(=O)Nc3ccccc3O)c3ccccc3n2)cc1,inactive
23,O=C1OC(Cc2ccccc2)C(c2ccccc2)C1=O (centres undefined),inactive
24,C=CCn1c(SCC(=O)Nc2ccc(NC(C)=O)cc2)nc2sc(C)c(C)c2c1=O,inactive
25,CC(=O)Nc1ccc(NC(=O)C2CCCN(S(=O)(=O)c3ccc(Cl)cc3)C2)cc1 (centres undefined),inactive

row,SMILES,Potency
1,CN(CC(=O)NC(=O)Nc1ccccc1F)Cc1ccccc1,inactive
2,CCN(CC)S(=O)(=O)c1ccc(N(C)Cc2cccc(OC)c2OC)nc1,3.98 µM (active)
3,N=C1C(c2nc3ccccc3[nH]2)=C(O)CN1NC(=O)c1c[nH]c2ccccc12,inactive
4,O=C(NCc1ccc2c(c1)OCO2)c1cc([N+](=O)[O-])ccc1N1CCOCC1,inactive
5,COc1ccc2c(c1)C(=O)CC(c1ccccc1)O2 (centres undefined),inactive
6,CC1CCCCC1NC(=O)Cn1c(=O)cnc2ccccc21 (centres undefined),inactive
7,COc1ccc(CCNC(=O)C(=O)NCC2OCCN2S(=O)(=O)c2ccc(OC)c(C)c2)cc1 (centres undefined),15.8 µM (active)
8,CC(C)N(Cc1ccccc1)C(=O)COC(=O)c1ccccc1SCC(=O)N1CCCC1,inactive
9,CCNC(=O)c1c(O)c2cccc3c2n(c1=O)CC3,inactive
10,COc1cccc(CNc2nc3nc4c(c(=O)n3[nH]2)CCC4)c1,inactive
11,COC(=O)C1CC2=C(CC(C)(C)CC2=O)N(c2ccccc2)C1=O (centres undefined),inactive
12,CC1(C)Cc2cccc(OCC(N)=O)c2O1,inactive
13,O=C(CN1C2=NCCN2c2ccccc21)c1cccs1,inactive
14,COc1ccc(CCNC(=O)C(=O)NCC2OCCN2S(=O)(=O)c2ccc(F)cc2)cc1OC (centres undefined),inactive
15,Cc1ccc(C(=O)NNC(=O)OC(C)(C)C)c(Cl)c1,inactive
16,COc1ccc(S(=O)(=O)N2CCCCCC2)cc1C(=O)N(C)Cc1cccc(OC)c1OC,inactive
17,CC1(C)Cc2cccc(OCC(=O)NCc3ccccc3)c2O1,inactive
18,C=CCC[C@@H](Cc1ccc(F)cc1)C(=O)O[C@H](CNC(=O)[C@H](CC=C)CC(=O)N(CCO)Cc1ccccc1)c1ccccc1,8.91 µM (active)
19,COc1ccccc1C(=O)Nc1ccc(Nc2ccccc2)cc1,inactive
20,CCc1cc2c(N3CCN(c4nnc(CC)s4)CC3)ncnc2s1,7.08 µM (active)
21,CN(C)c1cc[n+](Cc2ccccc2)cc1,0.891 µM (active)
22,Cc1cc(C(=O)O)ccc1[N+](=O)[O-],inactive
23,CC12CCCCC1=CC(=O)CC2 (centres undefined),inactive
24,O=C(CN1CCOCC1)Nc1cccc([N+](=O)[O-])c1,inactive
